Values joined by “and” are separate entries in the source; they are usually repeats but may differ in a detail not shown here. Equal entries are not always repeated. Inconclusive results are not listed. Entries that show only a call come without a potency. Active and inactive are the calls of the source. Calls follow the shape of the dose curve; as a rule, active = well fitted curve in the direction sought with a large enough effect; inconclusive = small, poorly fitted or top-dose-only effect, or another doubt; inactive = no such curve, though single readings can be large; an effect the other way counts as inactive or inconclusive.

The nature of one assay: qHTS of pediatric cancer cell lines to identify multiple opportunities for drug repurposing: Primary screen for RD cells (AID 1347104). Also: nearly all actives have a fitted effect of over 55% in size. To be noted: RD rhabdomyosarcoma viability, CellTiter-Glo luminescence, 48 h; series mostly up to 46 µM. The procedure, abridged: (§1)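 Viability was measured as metabolically active cells after 48 hours of treatment, read by CellTiter-Glo luminescence. Compounds were tested at multiple final concentrations, giving concentration-response curves.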
With `NC(=O)c1ccc2[nH]ccc2c1`, the Potency result was “inactive”.
Same read-out and setting: then `CN(Cc1cc(Br)cc(Br)c1N)C1CCCCC1`, with “inactive”; and `Cc1cccc(N(C)C(=S)Oc2ccc3ccccc3c2)c1`, with “inactive”.

A further assay can be described thus: qHTS of pediatric cancer cell lines to identify multiple opportunities for drug repurposing: Primary screen for MG 63 (6-TG R) cells (AID 1347105). Also: nearly all actives have a fitted effect of over 50% in size. Also: potency is read from the fitted curve at half-maximal effect. The note with it: MG 63 (6-TG R) viability, CellTiter-Glo, 48 h; series mostly up to 46 µM. The procedure, abridged:
as §1
(Quantitative high-throughput screening tests each substance at several concentrations.)
As to `CC(=O)Oc1ccccc1C(=O)Nc1ncc([N+](=O)[O-])s1`, the Potency entry was “inactive”.
In the case of `OCc1ccc(-c2nn(Cc3ccccc3)c3ccccc23)o1`, the Potency result is “inactive”.
On to `COc1cc2nc(N3CCCN(C)CC3)nc(NC3CCN(Cc4ccccc4)CC3)c2cc1OC`, for which the Potency was 9.35 µM (active).
Same read-out and setting: the entry for `O=C(O)c1ccc(-n2nc(-c3ccccc3O)nc2-c2ccccc2O)cc1` is “inactive”; for `CCC(=O)O[C@]1(C(=O)SCF)[C@H](C)C[C@H]2[C@@H]3C[C@H](F)C4=CC(=O)C=C[C@]4(C)[C@@]3(F)[C@@H](O)C[C@@]21C` it is “inactive”; for `NC(=O)c1cccnc1` it is “inactive”.
Same read-out and setting: the figure for `COC(=O)Nc1nc2ccc(S(=O)c3ccccc3)cc2[nH]1` (configuration not stated) is 668 nM (active) and 14.8 µM (active); for `N=C(N)c1ccc(OCCCCCOc2ccc(C(=N)N)cc2)cc1` it is “inactive”.
The same measure, in the same setting: then `COc1ccc2cc3[n+](cc2c1OC)CCc1cc2c(cc1-3)OCO2`, with 26.6 µM (active); and `CCC(C)(C)c1ccc(CC(C)CN2C[C@@H](C)O[C@@H](C)C2)cc1` (some centres not stated), with “inactive”; and `CC(=O)[C@H]1CC[C@H]2[C@@H]3CCC4=CC(=O)CC[C@]4(C)[C@H]3CC[C@]12C`, with 11.8 µM (active).
Consider `CCCCc1oc2ccc(NS(C)(=O)=O)cc2c1C(=O)c1ccc(OCCCN(CCCC)CCCC)cc1`, for which the Potency was 21.1 µM (active).
The same measure, in the same setting: then `CN(C)c1ccc(C(=C2C=CC(=[N+](C)C)C=C2)c2ccc(N(C)C)cc2)cc1`, with 2.66 µM (active) and 1.48 µM (active); and `COc1ccc(C(=O)CC(=O)c2ccc(C(C)(C)C)cc2)cc1`, with “inactive”.
On to `Oc1c(Cl)cc(Cl)c2cccnc12`, for which the Potency is 6.68 µM (active) and 11.8 µM (active).
Regarding `O=S(=O)(c1cccc2cnccc12)N1CCCNCC1`, the Potency entry was “inactive”.
Same read-out and setting: the figure for `Cc1ccc(S(=O)(=O)N[C@@H](Cc2ccccc2)C(=O)CCl)cc1` is 29.6 µM (active); for `C[C@@H](NCCCc1cccc(C(F)(F)F)c1)c1cccc2ccccc12` it is “inactive”.
Still for that read-out and setting: the entry for `CCOC(=O)c1ccc(C#Cc2ccc3c(c2)C(C)(C)CCS3)nc1` is “inactive”; for `S=P(N1CC1)(N1CC1)N1CC1` it is “inactive”; for `COC(=O)Nc1nc2ccc(C(=O)c3ccccc3)cc2[nH]1` it is 84.1 nM (active) and 935 nM (active).
Same read-out and setting: then `Nc1nc(F)nc2c1ncn2[C@@H]1O[C@H](CO)[C@@H](O)[C@@H]1O`, with 42.2 nM (active) and 590 nM (active); and `NC(=O)c1ccc2[nH]ccc2c1`, with “inactive”; and `CN(Cc1cc(Br)cc(Br)c1N)C1CCCCC1`, with “inactive”.
For the compound `Cc1cccc(N(C)C(=S)Oc2ccc3ccccc3c2)c1`, the Potency entry is “inactive”.
The same measure, in the same setting: then `CC(C)Cn1cnc2c(N)nc3ccccc3c21`, with “inactive”.

The next assay in a line: qHTS of pediatric cancer cell lines to identify multiple opportunities for drug repurposing: Primary screen for control Hh wild type fibroblast cells (AID 1347106). Also: nearly all actives have a fitted effect of over 55% in size. Also: potency is read from the fitted curve at half-maximal effect. The note with it: Hh wild-type fibroblast viability, CellTiter-Glo luminescence, 48 h; series mostly up to 46 µM. The method, boiled down:
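Cells (500-1,000/well) in growth media were settled 5 h at 37 degrees C, then given compounds for 48 h. Viability was read as CellTiter-Glo luminescence. Primary runs used MIPE at 11 points (0.78 nM-46 µM) and NPC at 8 points (0.59 nM-46 µM); follow-ups used 11 points.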
Take `CC(=O)Oc1ccccc1C(=O)Nc1ncc([N+](=O)[O-])s1`: the Potency result is “inactive”.
Same read-out and setting: then `OCc1ccc(-c2nn(Cc3ccccc3)c3ccccc23)o1`, with “inactive”.
With `COc1cc2nc(N3CCCN(C)CC3)nc(NC3CCN(Cc4ccccc4)CC3)c2cc1OC`, the Potency was 16.6 µM (active).
Still for that read-out and setting: then `O=C(O)c1ccc(-n2nc(-c3ccccc3O)nc2-c2ccccc2O)cc1`, with “inactive”; and `CCC(=O)O[C@]1(C(=O)SCF)[C@H](C)C[C@H]2[C@@H]3C[C@H](F)C4=CC(=O)C=C[C@]4(C)[C@@]3(F)[C@@H](O)C[C@@]21C`, with “inactive”; and `NC(=O)c1cccnc1`, with “inactive”.
On the same count and under the same terms, the entry for `Cc1nnc(NS(=O)(=O)c2ccc(N)cc2)s1` is “inactive”; for `COC(=O)Nc1nc2ccc(S(=O)c3ccccc3)cc2[nH]1` (configuration not stated) it is “inactive”.
The same measure, in the same setting: then `CCCc1nc(C)c2c(=O)[nH]c(-c3cc(S(=O)(=O)N4CCN(CC)CC4)ccc3OCC)nn12`, with “inactive”; and `N=C(N)c1ccc(OCCCCCOc2ccc(C(=N)N)cc2)cc1`, with “inactive”.
Turning to `Cc1c(-c2ccc(O)cc2)n(Cc2ccc(OCCN3CCCCCC3)cc2)c2ccc(O)cc12`, the Potency entry is “inactive”.
Same read-out and setting: then `COc1ccc2cc3[n+](cc2c1OC)CCc1cc2c(cc1-3)OCO2`, with “inactive”; and `CCC(C)(C)c1ccc(CC(C)CN2C[C@@H](C)O[C@@H](C)C2)cc1` (some centres not stated), with “inactive”; and `CC(=O)[C@H]1CC[C@H]2[C@@H]3CCC4=CC(=O)CC[C@]4(C)[C@H]3CC[C@]12C`, with “inactive”.
The same measure, in the same setting: the entry for `CCCCc1oc2ccc(NS(C)(=O)=O)cc2c1C(=O)c1ccc(OCCCN(CCCC)CCCC)cc1` is “inactive”; for `O[C@@H](CNC[C@H](O)[C@H]1CCc2cc(F)ccc2O1)[C@@H]1CCc2cc(F)ccc2O1` it is “inactive”.
On to `CN(C)c1ccc(C(=C2C=CC(=[N+](C)C)C=C2)c2ccc(N(C)C)cc2)cc1`, for which the Potency was 8.41 µM (active) and 2.64 µM (active).
The same measure, in the same setting: then `COc1ccc(C(=O)CC(=O)c2ccc(C(C)(C)C)cc2)cc1`, with “inactive”; and `Oc1c(Cl)cc(Cl)c2cccnc12`, with “inactive”; and `O=S(=O)(c1cccc2cnccc12)N1CCCNCC1`, with “inactive”.
On the same count and under the same terms, then `CCOC(=O)[C@H](CCc1ccccc1)N[C@H]1CCc2ccccc2N(CC(=O)O)C1=O`, with “inactive”; and `COc1cc2c(Nc3ccc(Br)cc3F)ncnc2cc1OCC1CCN(C)CC1`, with “inactive”.
The same measure, in the same setting: the entry for `Cc1ccc(S(=O)(=O)N[C@@H](Cc2ccccc2)C(=O)CCl)cc1` is “inactive”; for `C[C@@H](NCCCc1cccc(C(F)(F)F)c1)c1cccc2ccccc12` it is “inactive”; for `CCOC(=O)c1ccc(C#Cc2ccc3c(c2)C(C)(C)CCS3)nc1` it is “inactive”.
Turning to `S=P(N1CC1)(N1CC1)N1CC1`, the Potency entry was “inactive”.
On the same count and under the same terms, then `Nc1nc(F)nc2c1ncn2[C@@H]1O[C@H](CO)[C@@H](O)[C@@H]1O`, with “inactive”.
Same read-out and setting: the entry for `CCOC(=O)[C@H](CCc1ccccc1)N[C@H]1CS[C@H](c2cccs2)CN(CC(=O)O)C1=O` is “inactive”.
The same measure, in the same setting: then `NC(=O)c1ccc2[nH]ccc2c1`, with “inactive”; and `COc1cc2ncnc(Nc3cccc(Cl)c3)c2cc1OC`, with “inactive”; and `CN(Cc1cc(Br)cc(Br)c1N)C1CCCCC1`, with “inactive”.
Consider `Cc1cccc(N(C)C(=S)Oc2ccc3ccccc3c2)c1`, for which the Potency result was “inactive”.
The same measure, in the same setting: then `CC(C)Cn1cnc2c(N)nc3ccccc3c21`, with “inactive”.

The record behind these values is PubChem BioAssay (NCATS).
